Screening results deposited in PubChem BioAssay by several laboratories.
SKBR3 24h inh: SK-BR-3 proliferation inhibitors | SK-BR-3 viability, CellTiter-Glo ATP luminescence, 24 h; active compounds read low | viability, % at 10 µM | actives 0.47% (n = 41,000) | AID 847;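 active = viability at or below the median of all test compounds minus 3 SD, in both replicates if run twice, cut at about 45% in these data; inconclusive = duplicate replicates that disagree with each other; inactive = viability above that cutoff in every replicate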;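 also: 100% = median untreated cell wells and 0% = median positive control drug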
Her2 expr inh: Her2 kinase expression inhibition | AID 645 | HER2 level % of control, % at 10 µM | P04626 | actives 0.69% (n = 65,000) | SKBR-3 HER2 protein level, AlphaScreen, 18-24 h; active compounds read low;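 active = HER2 level under 5% of the carrier-only control; inconclusive = no clear call, values can overlap the other calls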;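 also: 100% = DMSO carrier and 0% = 500 nM PU-H71 HSP90 inhibitor; lower value means stronger loss of Her2 protein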
Target sequence (P04626 whole entry, looked up): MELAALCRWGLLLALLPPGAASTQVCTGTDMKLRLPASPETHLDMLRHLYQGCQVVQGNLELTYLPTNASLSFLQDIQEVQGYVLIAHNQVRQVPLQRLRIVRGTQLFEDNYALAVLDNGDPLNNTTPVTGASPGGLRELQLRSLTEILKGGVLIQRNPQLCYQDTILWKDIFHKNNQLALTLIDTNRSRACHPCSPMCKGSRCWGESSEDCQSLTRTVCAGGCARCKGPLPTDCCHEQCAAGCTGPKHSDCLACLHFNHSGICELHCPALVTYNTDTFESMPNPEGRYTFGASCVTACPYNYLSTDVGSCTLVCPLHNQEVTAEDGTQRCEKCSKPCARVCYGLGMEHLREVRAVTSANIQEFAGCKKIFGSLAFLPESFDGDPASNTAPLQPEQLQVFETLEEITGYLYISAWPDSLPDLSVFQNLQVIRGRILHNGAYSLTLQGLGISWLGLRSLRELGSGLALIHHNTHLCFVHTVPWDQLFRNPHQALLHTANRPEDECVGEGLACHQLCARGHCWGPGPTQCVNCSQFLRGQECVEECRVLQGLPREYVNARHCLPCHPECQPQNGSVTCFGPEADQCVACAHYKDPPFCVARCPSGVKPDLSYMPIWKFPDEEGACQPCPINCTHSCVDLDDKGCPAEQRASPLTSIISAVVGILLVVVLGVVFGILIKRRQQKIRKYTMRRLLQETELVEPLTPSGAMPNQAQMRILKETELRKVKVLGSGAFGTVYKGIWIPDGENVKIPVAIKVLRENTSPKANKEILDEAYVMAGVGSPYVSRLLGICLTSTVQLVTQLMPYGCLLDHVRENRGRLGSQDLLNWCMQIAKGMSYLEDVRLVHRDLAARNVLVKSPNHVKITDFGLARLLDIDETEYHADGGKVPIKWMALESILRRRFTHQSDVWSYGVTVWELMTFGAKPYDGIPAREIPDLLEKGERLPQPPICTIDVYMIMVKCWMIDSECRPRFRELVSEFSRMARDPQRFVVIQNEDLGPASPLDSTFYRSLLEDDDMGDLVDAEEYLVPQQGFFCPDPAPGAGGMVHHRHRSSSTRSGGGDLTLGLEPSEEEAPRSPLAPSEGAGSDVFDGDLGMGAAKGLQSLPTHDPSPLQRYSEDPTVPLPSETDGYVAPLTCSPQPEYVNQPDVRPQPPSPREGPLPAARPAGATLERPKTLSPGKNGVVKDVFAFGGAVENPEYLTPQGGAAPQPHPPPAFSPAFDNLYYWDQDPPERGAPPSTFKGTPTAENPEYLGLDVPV
Jurkat tox 60K: cytotoxicity toward Jurkat cells | Jurkat E6.1 viability, ATP luminescence, 48 h | inhibition, % at 4 µM | actives 1.2% (n = 56,000) | AID 463;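 active = inhibition above the mean inhibition of all tested compounds plus 3 SD, cut at about 28% in these data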
* hit, by the source's call. This is a sample that favours compounds with a hit; in the whole collection about 1.9% have one here.

Screening Cc1cc(C)n(-c2nnc3n2N=C(c2c[nH]c4ccccc24)CS3)n1 returned SKBR3 24h inh 87, Her2 expr inh 72 and Jurkat tox 60K 57*.
`O=C(Nc1nc(-c2ccc3c(c2)OCCO3)cs1)c1ccc(S(=O)(=O)N2CCCCC2)cc1` gave Her2 expr inh 98 and Jurkat tox 60K 72*.
COc1ccc(C(=O)NCc2cn3ccsc3n2)cc1OC was read as Her2 expr inh 82 and Jurkat tox 60K -2.
COc1cccc(OCCOc2c(OC)cccc2OC)c1 was read as SKBR3 24h inh 90, Her2 expr inh 104 and Jurkat tox 60K 8.
Screening CC(C(=O)NCc1cccnc1)N1C(=O)c2ccccc2C1=O (stereo unspecified) returned SKBR3 24h inh 96 and Her2 expr inh 83.
Screening Cc1ccc(S(=O)(=O)c2c(C)nn(C(C)(C)C)c2OC(=O)c2ccc(Br)o2)cc1 returned Her2 expr inh 4.1* and Jurkat tox 60K -5.
For c1ccc(-n2c(-c3ccncc3)nnc2N2CCOCC2)cc1 the results were Her2 expr inh -3.3* and Jurkat tox 60K 4.
For COc1ccc(C(=O)N2CCN(S(=O)(=O)c3cc(Cl)ccc3OC)CC2)cc1 the results were Her2 expr inh 133 and Jurkat tox 60K -3.
For CCc1cccc(Nc2cc(C)nc3ncnn23)c1 the results were Her2 expr inh 102 and Jurkat tox 60K -5.
O=C(O)C1CSC2(c3ccc4c(c3)OCCO4)CCC(=O)N12 (stereo unspecified) was read as SKBR3 24h inh 101, Her2 expr inh 94 and Jurkat tox 60K 3.
Screening CCOC(=O)/C=C/S(=O)(=O)c1ccc(NC(C)=O)cc1 returned SKBR3 24h inh 3.0*, Her2 expr inh -22* and Jurkat tox 60K 52*.
`COc1ccc(-c2noc(C3CCCN(C(=O)c4ccccc4OC)C3)n2)cc1OC` (stereo unspecified) gave SKBR3 24h inh 57, Her2 expr inh 46 and Jurkat tox 60K -3.
For CCCN1C(=O)c2cc(C(=O)NCc3ccc(OC)cc3)ccc2C1O (stereo unspecified) the results were SKBR3 24h inh 91 and Her2 expr inh 104.
For COc1ccc(C(=O)c2ccc(OC)c(N)c2)cc1N the results were SKBR3 24h inh 92, Her2 expr inh 63 and Jurkat tox 60K 62*.
`CCn1c(SCC(=O)C(C)(C)C)nnc1-c1ccccn1` gave Her2 expr inh 91 and Jurkat tox 60K -2.
For CCCCOc1ccc(NC2=NC3(CCCC3)N=C(N)N2)cc1 the results were SKBR3 24h inh 100, Her2 expr inh 108 and Jurkat tox 60K 5.
Screening O=C(c1ccco1)N1c2ccccc2Sc2ccccc21 returned SKBR3 24h inh 73, Her2 expr inh 69 and Jurkat tox 60K 1.
`CCOC(=O)C(C(C)=O)c1c(Br)c(O)c(O)c2c(C(=O)c3ccc(C)cc3)coc12` (stereo unspecified) gave SKBR3 24h inh inconclusive, Her2 expr inh -21* and Jurkat tox 60K 61*.
Screening CCN(CC)CC(O)Cn1c2ccccc2c2ccccc21 (stereo unspecified) returned Her2 expr inh 64 and Jurkat tox 60K -2.
`CCCCOc1ncnc2c1[nH]c1ccc(F)cc12` gave SKBR3 24h inh 97, Her2 expr inh 65 and Jurkat tox 60K 61*.
`O=C(O)c1ccccc1NCN1C(=O)C2CC=C(Cl)CC2C1=O` (stereo unspecified) gave SKBR3 24h inh 120, Her2 expr inh -22* and Jurkat tox 60K -1.
O=c1[nH]c(CSc2nnc(-c3ccncc3)n2Cc2ccco2)nc2ccccc12 was read as SKBR3 24h inh 78, Her2 expr inh 113 and Jurkat tox 60K -4.
Screening CCSc1nnc(NC(=O)CSc2nc3c(c(=O)n2-c2ccccc2OC)SCC3)s1 returned SKBR3 24h inh 82, Her2 expr inh 85 and Jurkat tox 60K 7.
For CC(=O)N1CCc2c(sc(NC(=O)c3ccc(S(=O)(=O)N(C)C)cc3)c2C#N)C1 the results were Her2 expr inh 104 and Jurkat tox 60K 0.
For COc1ccc(C(c2nnnn2Cc2cccs2)N2CCN(c3ccccc3F)CC2)cc1 (stereo unspecified) the results were SKBR3 24h inh 105, Her2 expr inh 82 and Jurkat tox 60K 10.
COc1cccc(-c2nnc(SCC(=O)N(C(C)C)C(C)C)o2)c1 was read as SKBR3 24h inh 84, Her2 expr inh 73 and Jurkat tox 60K 4.
Screening CCOc1ncccc1C(=O)NCC1COc2ccccc2O1 (stereo unspecified) returned Her2 expr inh 88 and Jurkat tox 60K 1.
CN(CC(=O)NCc1cccc(F)c1)C(=O)c1ccco1 was read as Her2 expr inh 94 and Jurkat tox 60K 1.
Screening O=S(=O)(CCSc1ccccn1)c1nc2ccccc2s1 returned SKBR3 24h inh 125, Her2 expr inh -8.5* and Jurkat tox 60K 50*.
Screening O=C(c1cccc(Cl)c1)N1CCN(Cc2ccccc2F)CC1 returned SKBR3 24h inh 129, Her2 expr inh 88 and Jurkat tox 60K -4.
Screening Cc1ccsc1C(=O)Nc1nnc(-c2ccco2)o1 returned Her2 expr inh 89 and Jurkat tox 60K 89*.
For CN(C)S(=O)(=O)N1CCN(S(=O)(=O)c2ccc(F)cc2)CC1 the results were SKBR3 24h inh 110, Her2 expr inh 133 and Jurkat tox 60K -6.
C=CCn1c(COc2ccccc2)nnc1SCc1ccc(C#N)cc1 was read as SKBR3 24h inh 91, Her2 expr inh 110 and Jurkat tox 60K 1.
`O=C(Cc1ccc(-n2cccc2)cc1)NCc1cccs1` gave SKBR3 24h inh 91, Her2 expr inh 72 and Jurkat tox 60K 71*.
Screening C/C(=N\O)C(=O)C(CN1CCCCC1)CN1CCCCC1 returned Her2 expr inh -12* and Jurkat tox 60K 3.
Cc1onc(-c2ccccc2Cl)c1C(=O)Nc1cccnc1 was read as Her2 expr inh 92 and Jurkat tox 60K -2.
O=C(NCc1ccccn1)C1CCC(=O)N1C1CCCC1 (stereo unspecified) was read as Her2 expr inh 132 and Jurkat tox 60K -6.
For c1ccc(Cn2c(CNc3nc4ccccc4n3CCN3CCOCC3)nc3ccccc32)cc1 the results were SKBR3 24h inh 58, Her2 expr inh 98 and Jurkat tox 60K -10.
Cc1ccc(C)n1-c1ccc(N2CCOCC2)nc1 was read as SKBR3 24h inh 98, Her2 expr inh -19* and Jurkat tox 60K -4.
Cc1ccc(-c2nnc3n2N=C(c2ccc(Br)cc2)CS3)cc1 was read as Her2 expr inh 38 and Jurkat tox 60K -3.
`Cc1ccc(C2CC(=O)N3CN(c4ccc(Br)cc4)CSC3=C2C#N)o1` (stereo unspecified) gave SKBR3 24h inh 90, Her2 expr inh -19* and Jurkat tox 60K -7.
Screening CC1=C(C(=O)OCc2ccccc2)C(c2ccc(N3CCOCC3)cc2)NC(=O)N1 (stereo unspecified) returned SKBR3 24h inh 105, Her2 expr inh 89 and Jurkat tox 60K 8.
For COc1cc(C(=O)N2CCN(c3ncnc4sc(C)c(C)c34)CC2)cc(OC)c1OC the results were SKBR3 24h inh 81, Her2 expr inh 88 and Jurkat tox 60K 76*.
`CCCCN(CCCC)CCCOC(=O)c1ccc(N)cc1` gave SKBR3 24h inh 72 and Her2 expr inh 124.
Screening CCc1cccc2c(C#N)cn(CC(=O)NCCOC)c12 returned Her2 expr inh 118 and Jurkat tox 60K -2.
Screening Nc1c(C(O)(C(F)(F)F)C(F)(F)F)ccc2ccccc12 returned Her2 expr inh 73 and Jurkat tox 60K 0.
